Source: PubChem BioAssay (NCATS)
Several values for one entry are separate records, joined by “and”; a condition that tells them apart may be missing. Equal entries are not always repeated. Inconclusive results are not listed. Activity calls are given as the source filed them. The call rests on the fitted dose curve; in most records, active means well fitted curve in the direction sought with a large enough effect; inconclusive means small, poorly fitted or top-dose-only effect, or another doubt; inactive means no such curve, though single readings can be large; an effect the other way counts as inactive or inconclusive.

Columns and labels:
[1] = target: Cellular tumor antigen p53 (Homo sapiens) (UniProt P04637); test: Primary qHTS for small molecule compounds that upregulate eGFP-tagged delta133p53alpha (in N-terminal) cells. (AID 2060322); settings: NCI-H358 eGFP-delta133p53alpha fluorescence, 24 h; activation: active compounds read high; further: nearly all actives have a fitted effect of over 75% in size; further: potency means the concentration at half of the fitted maximal effect;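 on activation: cells pre-induced with doxycycline then dosed without doxycycline; series mostly up to about 56 µM; 0% = DMSO vehicle and 100% = reference activator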
Outline: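 NCI-H358 cells pre-induced 24 h with 10 ng/ml doxycycline for eGFP-delta133p53alpha, plated dox-free and exposed 24 h at 37C to titrated compounds. Fixed, Hoechst-stained; gated GFP peak intensity by laser scanning cytometry, normalized to DMSO (0%) and 57.5 uM 5-azacytidine (100%).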

[2] = target: Aldehyde dehydrogenase, mitochondrial (Homo sapiens) (UniProt P05091); test: qHTS for Inhibitors of the Aldehyde Dehydrogenase Family (ALDH2) Primary screen (AID 2061308);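 further: plate controls were vehicle for no effect and reference inhibitor for full effect; nearly all actives have a fitted effect of over 55% in size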
[3] = target: Retinaldehyde dehydrogenase 3 (Homo sapiens) (UniProt P47895); test: qHTS for Inhibitors of the Aldehyde Dehydrogenase Family (ALDH1A3) Primary screen (AID 2061315);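 further: plate controls were DMSO vehicle for no effect and reference inhibitor for full effect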
[4] = BET inhibitor-based combinations targeting novel dependencies in MECOM-rearranged (r) AML: SET-2 cell line (AID 2202231); settings: SET-2 AML cells viability, CellTiter-Glo luminescence, 48 h; viability: active compounds read low, concentration not given here; further: nearly all actives have a fitted effect of over 35% in size; further: potency means the concentration at half of the fitted maximal effect;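 on viability: plate controls were DMSO treated cells for no effect and wells without cells for full effect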
Outline: (§1)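 Each compound was tested at eleven concentrations on cells seeded at 500/well. After two days' incubation, ATP-based luminescence reported viability; responses relative to DMSO and blank wells yielded AUC and cell-line-centred Z-AUC.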

[5] = BET inhibitor-based combinations targeting novel dependencies in MECOM-rearranged (r) AML: MV-4-11 cell line (AID 2202233); further: nearly all actives have a fitted effect of over 45% in size; further: potency means the concentration at half of the fitted maximal effect
Outline: (§2)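 First, 500 cells per well were seeded; next, drugs were pinned as 11-point doses; then plates sat 48 hr in the incubator; finally CellTiter-Glo was added and luminescence read, with AUC and Z-AUC computed.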

[6] = BET inhibitor-based combinations targeting novel dependencies in MECOM-rearranged (r) AML: HNT-34 cell line (AID 2202234); further: nearly all actives have a fitted effect of over 35% in size; further: potency means the concentration at half of the fitted maximal effect;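 on viability (% of control): plate controls were vehicle wells for no effect and cell-free wells for full effect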
Outline: as §2

[7] = BET inhibitor-based combinations targeting novel dependencies in MECOM-rearranged (r) AML: AML-191 cell line (AID 2202236; further: nearly all actives have a fitted effect of over 35% in size; further: potency means the concentration at half of the fitted maximal effect;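 on viability (% of control): plate controls were vehicle wells for no effect and wells without cells for full effect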)
Outline: as §1

[8] = BET inhibitor-based combinations targeting novel dependencies in MECOM-rearranged (r) AML: AML-194 cell line (AID 2202237; further: nearly all actives have a fitted effect of over 40% in size; further: potency means the concentration at half of the fitted maximal effect;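 on viability (% of control): plate controls were vehicle wells for no effect and wells without cells for full effect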)
Outline: as §1

[9] = BET inhibitor-based combinations targeting novel dependencies in MECOM-rearranged (r) AML: UCSD-AML1 cell line (AID 2202235); further: nearly all actives have a fitted effect of over 40% in size; further: potency means the concentration at half of the fitted maximal effect;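 on viability (% of control): series mostly up to about 46 µM; plate controls were DMSO vehicle wells for no effect and blank wells for full effect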
Outline: as §2

Chain of Cellular tumor antigen p53 (Homo sapiens) (P04637 whole entry, looked up): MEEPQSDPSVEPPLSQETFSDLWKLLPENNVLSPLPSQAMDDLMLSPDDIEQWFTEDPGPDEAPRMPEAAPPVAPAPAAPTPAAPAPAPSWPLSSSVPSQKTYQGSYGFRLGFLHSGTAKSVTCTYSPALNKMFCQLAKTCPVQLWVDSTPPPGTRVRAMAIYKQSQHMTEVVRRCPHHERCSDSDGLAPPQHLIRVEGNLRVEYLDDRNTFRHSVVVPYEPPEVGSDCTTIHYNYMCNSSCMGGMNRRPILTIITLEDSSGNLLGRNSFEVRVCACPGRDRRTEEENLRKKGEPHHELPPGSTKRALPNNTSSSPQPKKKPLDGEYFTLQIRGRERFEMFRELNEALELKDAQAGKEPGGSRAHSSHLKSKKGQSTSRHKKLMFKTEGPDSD

Cn1ncnc1[C@H]1c2n[nH]c(=O)c3cc(F)cc(c23)N[C@@H]1c1ccc(F)cc1
inactive: activation [1] -4.3% and 20.1% | Potency [2] | Potency [3]
active: Potency [4] 3.72 µM | Potency [5] 0.0332 µM | Potency [6] 0.166 µM | Potency [7] 1.86 µM | Potency [8] 1.86 µM

O=C1NC(=O)C(c2cnc3ccccn23)=C1c1cn2c3c(cc(F)cc13)CN(C(=O)N1CCCCC1)CC2
active: Potency [1] 30.1 µM | Potency [4] 0.0417 µM | Potency [5] 0.186 µM | Potency [6] 0.0661 µM | Potency [9] 1.66 µM | Potency [7] 0.662 µM | Potency [8] 3.72 µM
inactive: Potency [2] | Potency [3]

Cc1cccc(CC(=O)N2CCc3c2ccc(-c2cn(C)c4ncnc(N)c24)c3F)n1
inactive: activation [1] 0.893% | Potency [2] | Potency [3]
active: Potency [4] 5.9 µM | Potency [5] 5.9 µM | Potency [6] 4.17 µM

CC[C@H](C)C(=O)O[C@H]1C[C@@H](C)C=C2C=C[C@H](C)[C@H](CC[C@@H]3C[C@@H](O)CC(=O)O3)[C@H]21
inactive: activation [1] -14.1% and 11.5% and 5.34% | Potency [2] | Potency [3] | viability [4] 109% | Potency [8]
active: Potency [5] 10.5 µM | Potency [6] 5.9 µM | Potency [9] 9.34 µM | Potency [7] 10.5 µM

CNC(=O)c1ccccc1Nc1nc(Nc2ccc3c(c2OC)CCC[C@@H](N2CCN(CCO)CC2)C3)ncc1Cl
inactive: Potency [2] | Potency [3] | Potency [5] | Potency [6] | Potency [9] | Potency [7] | Potency [8]
active: Potency [1] 9.53 µM | Potency [4] 18.6 µM

CCc1cc2c(cc1N1CCC(N3CCOCC3)CC1)C(C)(C)c1[nH]c3cc(C#N)ccc3c1C2=O
inactive: activation [1] 46.2% | Potency [2] | Potency [3] | viability [4] 88.5% | Potency [9]

Cn1ncc(Cl)c1-c1cc(C(=O)N[C@H](CN)Cc2cccc(F)c2)sc1Cl
inactive: Potency [2] | Potency [3]
active: Potency [1] 30.1 µM | Potency [4] 9.34 µM | Potency [6] 16.6 µM | Potency [7] 16.6 µM | Potency [8] 18.6 µM

COc1ccc(-c2c(C)nn3c(NCCN4CCOCC4)cc(C)nc23)cc1OC
inactive: activation [1] 7% | Potency [2] | Potency [3] | viability [4] 88.4% | Potency [9]
active: Potency [6] 20.9 µM

COc1ccc2c(c1)CC[C@@H](CN(C)CC(=O)O)[C@H]2c1ccccc1
inactive: activation [1] -11.9% | Potency [2] | Potency [3] | viability [4] 116% | Potency [9] | Potency [7] | Potency [8]

Cc1c(C)n(Cc2ccc(-c3ccccc3C(=O)O)cc2)c2ccc(C(=O)N[C@@H](C)c3ccc([N+](=O)[O-])cc3)cc12
inactive: activation [1] 21.3% and -1.79% | Potency [2] | Potency [3] | viability [4] 111% | Potency [6] | Potency [9] | Potency [7] | Potency [8]

Clc1ccc(Nc2nnc(Cc3ccncc3)c3ccccc23)cc1
inactive: activation [1] -10.3% and 9.21% and -17% | Potency [2] | Potency [3] | viability [4] 91.3% | Potency [6] | Potency [7] | Potency [8]

O=C(C1CC1)N1CC[C@@H](Cc2n[nH]c(=O)n2-c2ccc(-c3ccc4occc4c3)cc2)C1
inactive: activation [1] -2.33% and -15.1% | Potency [2] | Potency [3] | viability [4] 95.8% | Potency [9] | Potency [8]

COc1c(C)cc(NC(=O)c2nn(Cc3ccc(F)cc3)c3c2CN(C(=O)c2ccc[nH]2)C[C@]3(C)C(N)=O)cc1C
inactive: activation [1] 0.333% | Potency [2] | Potency [3] | viability [4] 118% | viability (% of control) [6] 105% [at 8.46 µM] | viability (% of control) [8] 108% [at 8.46 µM]

CCOc1ccn(-c2ccc(F)cc2)c(=O)c1C(=O)Nc1ccc(Oc2ccnc(N)c2Cl)c(F)c1
inactive: activation [1] 49.1% | Potency [2] | Potency [3] | viability [4] 104% | Potency [9]
active: Potency [7] 8.33 µM

Nc1ncnc2c1c(COc1cccc(Cl)c1)nn2C1CCOCC1
inactive: activation [1] 15.2% | Potency [2] | Potency [3] | viability [4] 99.8% | Potency [9] | Potency [7]

O=c1[nH]c(-c2ccc(C(F)(F)F)cc2)nc2c1CSCC2
inactive: activation [1] 25.7% and -15.7% | Potency [2] | Potency [3] | viability [4] 95.3% | Potency [6] | Potency [9] | Potency [7] | Potency [8]

Cc1cc(CS(=O)(=O)c2ccccc2)cc(OCc2ccc(CN3CCC[C@@H]3CO)cc2)c1
active: Potency [5] 10.5 µM | Potency [8] 18.6 µM
inactive: activation [1] 3.67% | Potency [2] | Potency [3] | viability [4] 87.8%
